Assay [1] is described as follows: Quantitative High-Throughput drug screen in 47 multiple myeloma cell lines against the NCATS MIPE library collection: OCIMY5_PLB cell viability assay (AID 1918988). Further: nearly all actives have a fitted effect of over 65% in size. Further: potency means the concentration at half of the fitted maximal effect. The method in brief: (§1)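 Inhibition of viability over 48 h was scored by ATP content (CellTiter-Glo) in 500-cell wells. Zero and full viability were defined by media-only and DMSO-only wells.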
A short description of assay [2]: Quantitative High-Throughput drug screen in 47 multiple myeloma cell lines against the NCATS MIPE library collection: OPM1_PLB cell viability assay (AID 1918989). Further: nearly all actives have a fitted effect of over 40% in size. Further: potency means the concentration at half of the fitted maximal effect. The method in brief:
as §1

Assay [3] in a line: Quantitative High-Throughput drug screen in 47 multiple myeloma cell lines against the NCATS MIPE library collection: SKMM1_PLB cell viability assay (AID 1919863). Further: nearly all actives have a fitted effect of over 35% in size. Further: potency means the concentration at half of the fitted maximal effect. On viability: series mostly up to about 46 µM. As to conditions: SKMM1 myeloma viability, CellTiter-Glo ATP, 48 h; viability: stronger effect = lower value. The essentials: as §1
On the technique in general: ATP-based viability assays read luminescence as a measure of living cells.

Assay [4] is described as follows: Quantitative High-Throughput drug screen in 47 multiple myeloma cell lines against the NCATS MIPE library collection: U266_ATCC cell viability assay (AID 1919864). Further: nearly all actives have a fitted effect of over 35% in size. Further: potency means the concentration at half of the fitted maximal effect. The method in brief: as §1
A short description of assay [5]: Quantitative High-Throughput drug screen in 47 multiple myeloma cell lines against the NCATS MIPE library collection: XG1_PLB cell viability assay (AID 1919866). Further: nearly all actives have a fitted effect of over 35% in size. Further: potency means the concentration at half of the fitted maximal effect. The method in brief:
as §1

Assay [6] is described as follows: Quantitative High-Throughput drug screen in 47 multiple myeloma cell lines against the NCATS MIPE library collection: VP6_DJ cell viability assay (AID 1919867). Further: nearly all actives have a fitted effect of over 40% in size. Further: potency means the concentration at half of the fitted maximal effect. The essentials:
as §1

Assay [7] in a line: Quantitative High-Throughput drug screen in 47 multiple myeloma cell lines against the NCATS MIPE library collection: PE2_PLB cell viability assay (AID 1919869). Further: nearly all actives have a fitted effect of over 35% in size. Further: potency means the concentration at half of the fitted maximal effect. The method in brief: as §1
Assay [8] in a line: Quantitative High-Throughput drug screen in 47 multiple myeloma cell lines against the NCATS MIPE library collection: PCM6_Riken cell viability assay (AID 1919870). Further: nearly all actives have a fitted effect of over 30% in size. Further: potency means the concentration at half of the fitted maximal effect. The essentials:
as §1

Assay [9] can be described thus: Quantitative High-Throughput drug screen in 47 multiple myeloma cell lines against the NCATS MIPE library collection: RPMI8226_ATCC cell viability assay (AID 1919871). Further: nearly all actives have a fitted effect of over 30% in size. Further: potency means the concentration at half of the fitted maximal effect. The method in brief:
as §1

Assay [10] is described as follows: Quantitative High-Throughput drug screen in 47 multiple myeloma cell lines against the NCATS MIPE library collection: KMS11_JCRBsus cell viability assay (AID 1919873). Further: nearly all actives have a fitted effect of over 50% in size. Further: potency means the concentration at half of the fitted maximal effect. The method in brief: as §1
Assay [11] in a line: Quantitative High-Throughput drug screen in 47 multiple myeloma cell lines against the NCATS MIPE library collection: KMS28BM_JCRB cell viability assay (AID 1919874). Further: nearly all actives have a fitted effect of over 35% in size. Further: potency means the concentration at half of the fitted maximal effect. The method in brief:
as §1

Assay [12] is described as follows: KB-8-5-11 P-gp reporter qHTS against the NCATS DSHEA and TCM libraries (AID 1919977). Further: 0% is about no effect. The essentials: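 Viability of drug-resistant KB-8-5-11 cells is measured by CellTiter-Glo luminescence following roughly 72 h treatment at 37C. Substances were titrated, with bortezomib as intraplate control.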
(In general: In qHTS, concentration-response curves come from the screen itself.)

The structures appear in SMILES notation. Results filed as inconclusive are left out. Unmarked numbers belong to inactive results. Calls of active or inactive are those of the source. The call rests on the fitted dose curve; in most records, active means well fitted curve in the direction sought with a large enough effect; inconclusive means small, poorly fitted or top-dose-only effect, or another doubt; inactive means no such curve, though single readings can be large; an effect the other way counts as inactive or inconclusive.

For `CN(C)CCc1ccc(O)cc1`, the Potency result in assay [1], in [2], in assay [4], in assay [5], in assay [8] and in assay [9] was “inactive” in each case. Besides, the Potency entry in [10] was “inactive”. Also, the viability (as a rule, a read-out of living cells in per cent, often relative to untreated cells) in [3] was 107%. The Potency in assay [6] is 6.62 µM (active); in assay [7], 9.35 µM (active).

For `N[C@@H](Cc1ccc(N(CCCl)CCCl)cc1)C(=O)O`, the Potency is 9.35 µM (active) in [1]; 13.2 µM (active) in [2]; 26.4 µM (active) in [3]; 16.6 µM (active) in [4]; 7.43 µM (active) in assay [5]; 11.8 µM (active) in assay [6]. The Potency in assay [7] was 3.32 µM (active); in assay [8] it was 3.72 µM (active); in assay [10], 23.5 µM (active); in assay [11], 23.5 µM (active).

`O=c1c(O)c(-c2ccc(O)c(O)c2)oc2cc(O)cc(O)c12`: the molecule was called inactive in assay [12].

In the case of `O=P1(NCCCl)OCCCN1CCCl` (configuration not stated), the Potency in assay [1] was 18.7 µM (active); in assay [2], 16.6 µM (active); in assay [6] it was 6.62 µM (active). Also, the Potency result in assay [8] was “inactive”.

For `NCC1(CC(=O)O)CCCCC1`, the Potency result in [2], in [4], in [7], in assay [9], in [10] and in assay [11] was “inactive” throughout. For the same molecule, the viability in assay [3] was 140%. Besides, the Potency in assay [8] was 16.6 µM (active).

On to `Cc1cccc(C)c1NC(=O)CN1CCCC1=O`, for which the Potency entry in [1], in assay [7], in assay [8], in [9], in assay [10] and in [11] was “inactive” throughout. Besides, in assay [3], the viability is 118%.

For `CN(C)CCN(C)CCc1ccc(Cl)c(Cl)c1`, the Potency result in assay [1], in assay [2], in assay [5], in [6], in [9] and in assay [10] was “inactive” each time. Besides, in assay [11], the Potency entry is “inactive”.

Take `Cn1c(CCCC(=O)O)nc2cc(N(CCCl)CCCl)ccc21`: the Potency is 8.33 µM (active) in assay [1], 14.8 µM (active) in assay [5] and 8.33 µM (active) in assay [7]. The Potency result in [2], in [6], in assay [10] and in assay [11] was “inactive” each time.

For the molecule `O=c1[nH]c2ccccc2n1CCCN1CCC(n2c(=O)[nH]c3cc(Cl)ccc32)CC1`, the Potency entry in [2] and in assay [4] was “inactive” throughout. Moreover, in [3], the viability is 125%. Besides, the Potency is 13.2 µM (active) in assay [6] and 2.96 µM (active) in [8].

With `Cc1cc(SCc2sc(-c3ccc(C(F)(F)F)c(F)c3)nc2C)ccc1OCC(=O)O`, the Potency was 13.2 µM (active) in assay [1]; 20.9 µM (active) in assay [2]; 18.7 µM (active) in [4]; 26.4 µM (active) in assay [7]; 20.9 µM (active) in assay [8]; 18.7 µM (active) in assay [9].

As to `CN(C)[C@@H]1C(=O)C(C(N)=O)=C(O)[C@@]2(O)C(=O)C3=C(O)c4c(O)cccc4[C@@](C)(O)[C@H]3C[C@@H]12`, the Potency result in [4], in [5], in [7], in assay [8], in assay [10] and in assay [11] was “inactive” throughout. Also, the Potency in assay [9] is 5.9 µM (active).

Take `CNC(=O)c1ccc(N2C(=S)N(c3ccc(C#N)c(C(F)(F)F)c3)C(=O)C23CCC3)cc1F`: the Potency in [1] is 1.32 µM (active); in assay [4] it was 8.33 µM (active); in [5], 1.32 µM (active); in assay [6], 8.33 µM (active); in assay [7], 9.35 µM (active); in assay [8], 7.43 µM (active). The Potency entry in assay [9], in [10] and in assay [11] was “inactive” in each case.

For `Fc1ccc(C(OCCN2CCN(CCCc3ccccc3)CC2)c2ccc(F)cc2)cc1`, the Potency was 13.2 µM (active) in [1]; 16.6 µM (active) in [2]; 23.5 µM (active) in assay [3]; 7.43 µM (active) in assay [5]; 9.35 µM (active) in [6]; 13.2 µM (active) in assay [7]. Besides, the Potency in assay [8] was 10.5 µM (active); in assay [9], 18.7 µM (active); in assay [10], 11.8 µM (active); in assay [11], 13.2 µM (active).

Consider `CNC(=O)N1N=C(c2ccc(N)cc2)c2cc3c(cc2CC1C)OCO3` (configuration not stated), for which the Potency was 3.72 µM (active) in assay [1]; 4.69 µM (active) in assay [2]; 5.26 µM (active) in assay [3]; 3.72 µM (active) in [4]; 2.64 µM (active) in assay [6]; 7.43 µM (active) in [7]. Further, in [8], the Potency is 13.2 µM (active).

For `Cc1sc2c(c1C)C(c1ccc(Cl)cc1)=N[C@@H](CC(=O)OC(C)(C)C)c1nnc(C)n1-2`, the Potency is 0.132 µM (active) in [1]; 0.0743 µM (active) in assay [2]; 0.372 µM (active) in assay [3]; 0.148 µM (active) in assay [4]; 0.187 µM (active) in assay [5]; 0.0833 µM (active) in [6]. In addition, the Potency is 1.18 µM (active) in assay [7], 2.96 µM (active) in [8], 0.059 µM (active) in assay [10] and 0.105 µM (active) in [11].

Turning to `COC[C@H]1OC(=O)c2coc3c2[C@@]1(C)C1=C(C3=O)C2CCC(=O)[C@@]2(C)C[C@H]1OC(C)=O` (some centres not stated), the Potency in [1] is 14.8 µM (active); in assay [2], 0.833 µM (active); in assay [3], 2.96 µM (active); in assay [4], 20.9 µM (active); in [5], 1.48 µM (active); in assay [6] it was 3.72 µM (active). In addition, the Potency was 1.66 µM (active) in assay [7], 3.32 µM (active) in assay [8], 5.9 µM (active) in [9] and 13.2 µM (active) in assay [10].

With `CC(O)(CS(=O)(=O)c1ccc(F)cc1)C(=O)Nc1ccc(C#N)c(C(F)(F)F)c1` (configuration not stated), the Potency in assay [1] was 0.332 µM (active); in [2], 3.32 µM (active); in [4], 0.743 µM (active); in assay [5], 0.166 µM (active); in assay [6], 0.743 µM (active); in assay [7], 0.418 µM (active). Further, in [8], the Potency is 0.59 µM (active). The Potency result in assay [9], in [10] and in assay [11] was “inactive” each time.

`C[C@@H]1O[C@@H](O[C@H]2C[C@@H](O)[C@]3(CO)[C@H]4[C@H](O)C[C@]5(C)[C@@H](C6=CC(=O)OC6)CC[C@]5(O)[C@@H]4CC[C@]3(O)C2)[C@H](O)[C@H](O)[C@H]1O`: the Potency was 0.0235 µM (active) in [1]; 0.059 µM (active) in assay [3]; 0.0209 µM (active) in assay [4]; 0.0074 µM (active) in assay [5]; 0.0166 µM (active) in assay [6]; 0.0332 µM (active) in [7]. For the same molecule, the Potency was 0.0187 µM (active) in assay [8], 0.0935 µM (active) in assay [10] and 0.0209 µM (active) in assay [11].

The record behind these values is PubChem BioAssay (NCATS).
